From publication PMC7862700, “An all-to-all approach to the identification of sequence-specific readers for epigenetic DNA modifications on cytosine” come the findings set out here.

Common to all, as to assay: DAPPL (digital affinity profiling via proximity ligation, sequencing); 10 mM Tris-HCl pH 7.5, 50 mM NaCl, 1 mM DTT, 4% glycerol, room temperature, 30 min; GST-TFs on glutathione beads, 16-mer random dsDNA library, 0.1% formaldehyde crosslink after washing; high values mean tight binding
Settings in all cases: protein: recombinant; tags: N-terminal GST; dsDNA, one strand shown

In one assay the target is T1, ERF (Homo sapiens, UniProt P50548 1-548).
T1 sequence: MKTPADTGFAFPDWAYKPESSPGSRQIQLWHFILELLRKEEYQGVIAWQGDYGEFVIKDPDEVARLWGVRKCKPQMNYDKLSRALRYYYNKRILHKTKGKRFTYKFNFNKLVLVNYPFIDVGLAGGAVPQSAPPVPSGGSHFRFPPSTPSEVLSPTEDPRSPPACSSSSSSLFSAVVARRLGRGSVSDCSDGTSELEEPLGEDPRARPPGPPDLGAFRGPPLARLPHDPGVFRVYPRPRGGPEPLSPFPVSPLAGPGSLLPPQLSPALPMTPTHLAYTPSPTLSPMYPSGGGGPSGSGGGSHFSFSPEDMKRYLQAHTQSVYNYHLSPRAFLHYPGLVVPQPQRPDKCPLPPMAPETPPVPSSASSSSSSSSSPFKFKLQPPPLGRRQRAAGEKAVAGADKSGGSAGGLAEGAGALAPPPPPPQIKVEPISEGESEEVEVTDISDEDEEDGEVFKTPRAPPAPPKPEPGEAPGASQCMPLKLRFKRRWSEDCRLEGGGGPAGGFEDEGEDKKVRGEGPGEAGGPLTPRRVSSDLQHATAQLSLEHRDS
A digest of the protocol:
(§1)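 Binding signal is each hexamer's read frequency for a factor divided by its frequency in the tag-only sample. The factors were GST-fused human transcription factors from yeast, captured on glutathione beads, DNA-barcoded and pooled with that sample. Pools were incubated with 200 nmole of a random double-stranded 16-mer DNA library in Tris/NaCl/DTT/glycerol buffer at room temperature for 30 min, then washed, crosslinked with 0.1% formaldehyde, proximity-ligated with BsaI/T4 ligase (1 h, 37 °C), PCR-amplified and sequenced on an Illumina NextSeq500.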

For a further assay, the target named is T2, ETV3L (Homo sapiens, UniProt Q6ZN32 1-361).
T2 sequence: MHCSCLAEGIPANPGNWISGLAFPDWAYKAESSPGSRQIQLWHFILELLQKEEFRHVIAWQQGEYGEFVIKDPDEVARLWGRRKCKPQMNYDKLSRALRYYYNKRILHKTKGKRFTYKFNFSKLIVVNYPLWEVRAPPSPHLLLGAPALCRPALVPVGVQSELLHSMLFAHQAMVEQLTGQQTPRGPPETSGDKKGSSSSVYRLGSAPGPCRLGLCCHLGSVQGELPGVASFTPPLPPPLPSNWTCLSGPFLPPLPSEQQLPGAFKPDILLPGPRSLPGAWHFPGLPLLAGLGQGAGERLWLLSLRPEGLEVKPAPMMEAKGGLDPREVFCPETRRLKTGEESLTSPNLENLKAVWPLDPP
Put shortly: as §1

In a further assay the target is T3, ETS2 (Homo sapiens, UniProt P15036 1-469).
T3 sequence: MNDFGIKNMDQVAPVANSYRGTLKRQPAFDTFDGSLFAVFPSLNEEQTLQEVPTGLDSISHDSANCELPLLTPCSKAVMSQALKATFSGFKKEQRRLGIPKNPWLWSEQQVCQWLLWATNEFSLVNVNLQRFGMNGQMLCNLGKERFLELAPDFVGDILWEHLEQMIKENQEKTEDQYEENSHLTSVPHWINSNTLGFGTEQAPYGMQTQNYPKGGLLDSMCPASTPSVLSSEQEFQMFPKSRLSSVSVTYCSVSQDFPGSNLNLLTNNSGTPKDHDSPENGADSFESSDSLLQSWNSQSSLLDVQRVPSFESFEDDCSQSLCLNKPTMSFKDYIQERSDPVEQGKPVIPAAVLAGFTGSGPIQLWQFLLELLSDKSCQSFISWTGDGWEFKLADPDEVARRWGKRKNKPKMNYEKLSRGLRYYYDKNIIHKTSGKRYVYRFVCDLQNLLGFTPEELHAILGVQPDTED
Put shortly: as §1

The next assay addresses T4, SPDEF (Homo sapiens, UniProt O95238 1-335).
T4 sequence: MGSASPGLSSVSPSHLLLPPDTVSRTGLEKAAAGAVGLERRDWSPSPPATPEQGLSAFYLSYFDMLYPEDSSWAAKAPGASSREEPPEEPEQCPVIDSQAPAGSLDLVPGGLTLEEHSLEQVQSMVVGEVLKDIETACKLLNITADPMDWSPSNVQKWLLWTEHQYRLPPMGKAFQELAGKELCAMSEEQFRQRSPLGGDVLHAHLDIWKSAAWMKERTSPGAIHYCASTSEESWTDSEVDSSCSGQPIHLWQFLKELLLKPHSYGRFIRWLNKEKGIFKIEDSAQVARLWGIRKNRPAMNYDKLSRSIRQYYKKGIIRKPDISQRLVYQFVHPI
Put shortly: as §1

A further assay deals with T5, ETV7 (Homo sapiens, UniProt Q9Y603 1-341).
T5 sequence: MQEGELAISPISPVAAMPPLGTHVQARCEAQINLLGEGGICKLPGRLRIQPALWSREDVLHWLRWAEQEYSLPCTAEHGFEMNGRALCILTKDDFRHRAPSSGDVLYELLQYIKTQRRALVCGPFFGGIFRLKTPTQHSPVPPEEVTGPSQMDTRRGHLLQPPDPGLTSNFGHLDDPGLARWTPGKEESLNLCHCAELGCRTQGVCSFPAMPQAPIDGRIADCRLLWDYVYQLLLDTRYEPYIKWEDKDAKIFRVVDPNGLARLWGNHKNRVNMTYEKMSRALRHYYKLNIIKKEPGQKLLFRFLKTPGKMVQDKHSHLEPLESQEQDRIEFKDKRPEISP
A digest of the protocol:
as §1

For another assay, the target named is T6, ELF5 (Homo sapiens, UniProt Q9UKW6-2 1-255).
T6 sequence: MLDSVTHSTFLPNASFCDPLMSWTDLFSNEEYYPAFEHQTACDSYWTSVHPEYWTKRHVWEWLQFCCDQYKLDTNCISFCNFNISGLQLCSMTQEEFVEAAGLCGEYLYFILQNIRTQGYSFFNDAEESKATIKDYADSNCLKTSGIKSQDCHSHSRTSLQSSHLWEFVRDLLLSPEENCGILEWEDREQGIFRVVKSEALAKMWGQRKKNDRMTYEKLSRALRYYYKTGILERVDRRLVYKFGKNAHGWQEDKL
Put shortly:
as §1

For another assay, the target named is T7, ETV3 (Homo sapiens, UniProt P41162-2 1-143).
T7 sequence: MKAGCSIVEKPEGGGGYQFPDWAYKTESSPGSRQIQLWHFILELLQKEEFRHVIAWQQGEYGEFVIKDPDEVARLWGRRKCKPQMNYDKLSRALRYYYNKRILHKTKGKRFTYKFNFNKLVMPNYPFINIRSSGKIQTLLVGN
A digest of the protocol:
as §1

The target in the next assay is ETV6 (Homo sapiens, UniProt P41212 1-452). A digest of the protocol:
as §1

ETV6, sequence (P41212 whole entry): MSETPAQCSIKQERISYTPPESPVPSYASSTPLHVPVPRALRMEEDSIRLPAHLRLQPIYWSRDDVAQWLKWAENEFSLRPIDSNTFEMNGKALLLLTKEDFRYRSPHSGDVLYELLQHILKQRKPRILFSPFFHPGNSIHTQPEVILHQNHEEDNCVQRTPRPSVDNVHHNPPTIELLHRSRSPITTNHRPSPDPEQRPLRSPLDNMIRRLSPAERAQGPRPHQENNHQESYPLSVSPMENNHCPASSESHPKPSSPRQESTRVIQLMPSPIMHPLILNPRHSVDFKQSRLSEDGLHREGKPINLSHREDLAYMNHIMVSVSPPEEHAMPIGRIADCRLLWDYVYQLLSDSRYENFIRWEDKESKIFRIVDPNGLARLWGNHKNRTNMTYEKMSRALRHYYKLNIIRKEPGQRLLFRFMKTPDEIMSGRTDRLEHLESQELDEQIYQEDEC

Consider GTCTTA, for which the binding signal in the assay with ERF was 1.12 fold enrichment (6-mer frequency, TF over GST control); with ETV3L it was 1.21 fold enrichment (6-mer frequency, TF over GST control); with ETS2, 1.16 fold enrichment (6-mer frequency, TF over GST control); in the assay with SPDEF, 1.17 fold enrichment (6-mer frequency, TF over GST control); in the assay with ETV7 it was 1.21 fold enrichment (6-mer frequency, TF over GST control); with ELF5, 1.18 fold enrichment (6-mer frequency, TF over GST control). Also, the binding signal with ETV3 was 1.23 fold enrichment (6-mer frequency, TF over GST control); with ETV6, 1.11 fold enrichment (6-mer frequency, TF over GST control).
Regarding CAAGCA, the binding signal was 1.15 fold enrichment (6-mer frequency, TF over GST control) in the assay with ERF; 1.17 fold enrichment (6-mer frequency, TF over GST control) in the assay with ETV3L; 1.25 fold enrichment (6-mer frequency, TF over GST control) with ETS2; 1.06 fold enrichment (6-mer frequency, TF over GST control) in the assay with SPDEF; 1.1 fold enrichment (6-mer frequency, TF over GST control) in the assay with ETV7; 1.11 fold enrichment (6-mer frequency, TF over GST control) with ELF5. Moreover, the binding signal was 1.16 fold enrichment (6-mer frequency, TF over GST control) with ETV3 and 1.14 fold enrichment (6-mer frequency, TF over GST control) with ETV6.
Take AATCAG: the binding signal with ERF is 1.05 fold enrichment (6-mer frequency, TF over GST control); with ETV3L, 1.15 fold enrichment (6-mer frequency, TF over GST control); with ETS2 it was 1.08 fold enrichment (6-mer frequency, TF over GST control); with SPDEF, 1.01 fold enrichment (6-mer frequency, TF over GST control); in the assay with ETV7 it was 1.12 fold enrichment (6-mer frequency, TF over GST control); in the assay with ELF5 it was 1.04 fold enrichment (6-mer frequency, TF over GST control). The binding signal with ETV3 was 1.07 fold enrichment (6-mer frequency, TF over GST control); with ETV6, 1.14 fold enrichment (6-mer frequency, TF over GST control).
With TGCCAC, the binding signal in the assay with ERF is 1.14 fold enrichment (6-mer frequency, TF over GST control); with ETV3L, 1.28 fold enrichment (6-mer frequency, TF over GST control); with ETS2, 1.23 fold enrichment (6-mer frequency, TF over GST control); in the assay with SPDEF, 1.15 fold enrichment (6-mer frequency, TF over GST control); with ETV7, 1.21 fold enrichment (6-mer frequency, TF over GST control); in the assay with ELF5, 1.16 fold enrichment (6-mer frequency, TF over GST control). For the same sequence, the binding signal in the assay with ETV3 was 1.18 fold enrichment (6-mer frequency, TF over GST control); with ETV6, 1.24 fold enrichment (6-mer frequency, TF over GST control).
Consider ACATAC, for which the binding signal in the assay with ERF is 1.23 fold enrichment (6-mer frequency, TF over GST control); in the assay with ETV3L it was 1.15 fold enrichment (6-mer frequency, TF over GST control); in the assay with ETS2, 1.21 fold enrichment (6-mer frequency, TF over GST control); in the assay with SPDEF, 1.2 fold enrichment (6-mer frequency, TF over GST control); with ETV7, 1.12 fold enrichment (6-mer frequency, TF over GST control); with ELF5, 1.14 fold enrichment (6-mer frequency, TF over GST control). For the same sequence, the binding signal is 1.18 fold enrichment (6-mer frequency, TF over GST control) with ETV3 and 1.17 fold enrichment (6-mer frequency, TF over GST control) with ETV6.
For TATAAC, the binding signal in the assay with ERF was 1.18 fold enrichment (6-mer frequency, TF over GST control); in the assay with ETV3L, 1.21 fold enrichment (6-mer frequency, TF over GST control); with ETS2, 1.25 fold enrichment (6-mer frequency, TF over GST control); with SPDEF, 1.25 fold enrichment (6-mer frequency, TF over GST control); with ETV7, 1.26 fold enrichment (6-mer frequency, TF over GST control); with ELF5 it was 1.25 fold enrichment (6-mer frequency, TF over GST control). Also, the binding signal with ETV3 was 1.25 fold enrichment (6-mer frequency, TF over GST control); with ETV6, 1.19 fold enrichment (6-mer frequency, TF over GST control).
On to CCTGAA, for which the binding signal with ERF is 1.37 fold enrichment (6-mer frequency, TF over GST control); with ETV3L, 1.35 fold enrichment (6-mer frequency, TF over GST control); with ETS2, 1.33 fold enrichment (6-mer frequency, TF over GST control); with SPDEF, 1.48 fold enrichment (6-mer frequency, TF over GST control); with ETV7, 1.22 fold enrichment (6-mer frequency, TF over GST control); with ELF5, 1.5 fold enrichment (6-mer frequency, TF over GST control). In addition, the binding signal was 1.4 fold enrichment (6-mer frequency, TF over GST control) in the assay with ETV3 and 1.27 fold enrichment (6-mer frequency, TF over GST control) with ETV6.
CTTGCA: the binding signal in the assay with ERF was 1.39 fold enrichment (6-mer frequency, TF over GST control); with ETV3L, 1.53 fold enrichment (6-mer frequency, TF over GST control); in the assay with ETS2 it was 1.33 fold enrichment (6-mer frequency, TF over GST control); in the assay with SPDEF it was 1.49 fold enrichment (6-mer frequency, TF over GST control); with ETV7, 1.28 fold enrichment (6-mer frequency, TF over GST control); with ELF5 it was 1.36 fold enrichment (6-mer frequency, TF over GST control). Also, the binding signal is 1.45 fold enrichment (6-mer frequency, TF over GST control) in the assay with ETV3 and 1.3 fold enrichment (6-mer frequency, TF over GST control) with ETV6.
Turning to CGACGC, the binding signal was 1.17 fold enrichment (6-mer frequency, TF over GST control) with ERF; 1.08 fold enrichment (6-mer frequency, TF over GST control) with ETV3L; 1.16 fold enrichment (6-mer frequency, TF over GST control) with ETS2; 1.04 fold enrichment (6-mer frequency, TF over GST control) with SPDEF; 1.05 fold enrichment (6-mer frequency, TF over GST control) with ETV7; 1.05 fold enrichment (6-mer frequency, TF over GST control) in the assay with ELF5. The binding signal was 1 fold enrichment (6-mer frequency, TF over GST control) with ETV3 and 1.09 fold enrichment (6-mer frequency, TF over GST control) with ETV6.
